Assay results: PubChem BioAssay (NCI)
Compounds without any hit were thinned out: in the full panel of roughly 79,000, 15% have a hit. A number with no mark means an inactive call. Activity calls are given as the source filed them. No stated cut-off is given here; in the data, active means growth inhibition above about 70%; inactive means the rest.

How the values were obtained:
[1] = NCI Yeast Anticancer Drug Screen. Data for the rad52 strain (AID 147);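 further: 0% = growth of vehicle-treated control cultures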; conditions: S. cerevisiae rad52 mutant growth inhibition, active compounds read high
Summary of the method: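 Yeast strain carrying a DNA damage repair alteration was exposed to test compounds. Growth inhibition was measured relative to vehicle-treated controls.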

[2] = NCI Yeast Anticancer Drug Screen. Data for the wt1 strain (AID 149);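 further: 0% = growth of vehicle-treated wt1 cultures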; conditions: S. cerevisiae wt1 strain (SPY 50644) growth inhibition, active compounds read high
Summary of the method: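 wt1 yeast, compound-treated; % growth inhibition vs vehicle control.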

[3] = NCI Yeast Anticancer Drug Screen. Data for the rad50EPP+ strain (AID 151);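 further: 0% = growth of vehicle-treated control cultures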; conditions: S. cerevisiae rad50 mutant strain, active compounds read high
Summary of the method: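 Yeast strain carrying rad50 alteration (rad50EPP+) exposed to compounds; growth inhibition measured relative to vehicle-treated controls.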

[4] = NCI Yeast Anticancer Drug Screen. Data for the mgt1 strain (AID 153); conditions: S. cerevisiae mgt1 mutant growth inhibition, active compounds read high
Summary of the method: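 Yeast mgt1 strain (DNA repair/cell-cycle alteration panel) exposed to compounds; growth inhibition measured relative to vehicle-treated controls.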

[5] = NCI Yeast Anticancer Drug Screen. Data for the rad50 strain (AID 155);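 further: 0% = growth of vehicle-only cultures of the same strain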; conditions: S. cerevisiae rad50 strain growth inhibition, active compounds read high
Summary of the method: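 Genetically altered yeast (DNA repair pathway); compound treatment; growth inhibition vs vehicle ctrl.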

[6] = NCI Yeast Anticancer Drug Screen. Data for the mec2-1 strain (AID 157); conditions: S. cerevisiae mec2-1 strain, active compounds read high
Summary of the method: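 mec2-1 yeast strain, carrying an alteration in DNA damage repair or cell cycle control, was exposed to compounds; growth inhibition was measured relative to vehicle-treated controls.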

[7] = NCI Yeast Anticancer Drug Screen. Data for the rad14 strain (AID 159);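 further: 0% = growth of vehicle-treated control cultures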; conditions: S. cerevisiae rad14 strain growth inhibition, active compounds read high
Summary of the method: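 Test compounds were applied to a repair-deficient yeast strain. Its growth was then compared with that of cultures given vehicle alone, and inhibition was expressed relative to those controls.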

[8] = NCI Yeast Anticancer Drug Screen. Data for the sgs1 mgt1 strain (AID 161);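 further: 0% = growth of cultures given vehicle only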; conditions: S. cerevisiae sgs1 mgt1 strain, active compounds read high
Summary of the method: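 Percent growth inhibition was derived by comparing compound-exposed mutant yeast with vehicle-exposed cultures. The strain carries alterations in DNA damage repair.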

[9] = NCI Yeast Anticancer Drug Screen. Data for the CLN2oe strain (AID 163);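 further: 0% = growth of vehicle-only control cultures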; conditions: S. cerevisiae CLN2oe strain, active compounds read high
Summary of the method: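 Yeast cells carrying a defined cell-cycle control alteration were exposed to test compounds. Growth inhibition was scored against vehicle-treated control cultures.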

[10] = NCI Yeast Anticancer Drug Screen. Data for the cln2 rad14 strain (AID 165);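 further: 0% = growth equal to vehicle treated cultures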; conditions: S. cerevisiae cln2 rad14 strain, active compounds read high
Summary of the method: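 Yeast carrying cln2 and rad14 alterations (cell cycle control and DNA damage repair) were exposed to compounds. Growth inhibition was measured against vehicle-treated controls.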

[11] = NCI Yeast Anticancer Drug Screen. Data for the bub3 strain (AID 167); conditions: S. cerevisiae bub3 mutant strain, active compounds read high
Summary of the method: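 Yeast carrying a defined mutation is treated with each compound, and growth is compared with that of vehicle-exposed cells to give inhibition.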

[12] = NCI Yeast Anticancer Drug Screen. Data for the wt2 strain (AID 169);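 further: 0% = growth of vehicle-treated yeast cultures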; conditions: S. cerevisiae wt2 strain growth inhibition, active compounds read high
Summary of the method: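 Yeast cells were exposed to test compounds, and growth inhibition was measured relative to vehicle-treated controls.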

[13] = NCI Yeast Anticancer Drug Screen. Data for the mlh1 strain (AID 171);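 further: 0% = growth of vehicle-treated control cultures of the same strain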; conditions: S. cerevisiae mlh1 strain growth inhibition, active compounds read high
Summary of the method: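 Yeast carrying a defined genetic alteration in DNA damage repair or cell cycle control were exposed to test compounds. Growth inhibition was measured relative to vehicle-treated controls.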

[14] = NCI Yeast Anticancer Drug Screen. Data for the sgs1 strain (AID 173);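 further: 0% = growth of vehicle-only control cultures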; conditions: S. cerevisiae sgs1 mutant, active compounds read high
Summary of the method: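 Yeast mutant strains carrying defined defects in DNA damage repair or cell cycle control were exposed to test compounds. Growth inhibition was scored against vehicle-treated controls.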

[15] = NCI Yeast Anticancer Drug Screen. Data for the mlh1 rad18 strain (AID 175); conditions: S. cerevisiae mlh1 rad18 strain growth inhibition, active compounds read high
Summary of the method: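 Growth inhibition of the yeast strain was measured after compound exposure and expressed relative to vehicle-treated controls. The strain carries defined defects in DNA damage repair.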

[16] = NCI Yeast Anticancer Drug Screen. Data for the rad18 strain (AID 177); conditions: S. cerevisiae rad18 mutant growth inhibition, active compounds read high
Summary of the method: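 Yeast carrying a defined DNA damage repair alteration were exposed to compounds. Growth inhibition was expressed relative to vehicle-treated controls.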

[17] = at 5.0 µM (retest, dose inferred, filed as 0.5)
[18] = at 50.0 µM (retest, dose inferred, filed as 5.0)

CCOC(=O)c1cnc2c(C(F)(F)F)cccc2c1N=[N+]=[N-]
growth inhibition ([1]; at 1.2 µM): 3% | growth inhibition ([1]; at 3.7 µM): 2% | growth inhibition ([1]; at 11.0 µM): 2% | growth inhibition ([1]; at 33.0 µM): 42% | growth inhibition ([1]; at 100.0 µM): 95% (active) | growth inhibition ([2]; at 1.2 µM): 10% | growth inhibition ([2]; at 3.7 µM): 1% | growth inhibition ([2]; at 11.0 µM): 1% | growth inhibition ([2]; at 33.0 µM): 37% | growth inhibition ([2]; at 100.0 µM): 87% (active) | growth inhibition ([3]; at 1.2 µM): 4% | growth inhibition ([3]; at 3.7 µM): 0% | growth inhibition ([3]; at 11.0 µM): -5% | growth inhibition ([3]; at 33.0 µM): 86% (active) | growth inhibition ([3]; at 100.0 µM): 97% (active) | growth inhibition ([4]; at 1.2 µM): 0% | growth inhibition ([4]; at 3.7 µM): -2% | growth inhibition ([4]; at 11.0 µM): 1% | growth inhibition ([4]; at 33.0 µM): 52% | growth inhibition ([4]; at 100.0 µM): 93% (active) | growth inhibition ([5]; at 1.2 µM): -6% | growth inhibition ([5]; at 3.7 µM): -17% | growth inhibition [5, 17]: 15% | growth inhibition ([5]; at 11.0 µM): 20% | growth inhibition ([5]; at 33.0 µM): 42% | growth inhibition [5, 18]: 8% | growth inhibition ([5]; at 50.0 µM): 29.4% | growth inhibition ([5]; at 100.0 µM): 95% (active) | growth inhibition ([6]; at 1.2 µM): -3% | growth inhibition ([6]; at 3.7 µM): -4% | growth inhibition [6, 17]: 2% | growth inhibition ([6]; at 11.0 µM): -4% | growth inhibition ([6]; at 33.0 µM): 25% | growth inhibition [6, 18]: -5% | growth inhibition ([6]; at 50.0 µM): 17.6% | growth inhibition ([6]; at 100.0 µM): 89% (active) | growth inhibition ([7]; at 1.2 µM): 3% | growth inhibition ([7]; at 3.7 µM): 4% | growth inhibition ([7]; at 11.0 µM): 3% | growth inhibition ([7]; at 33.0 µM): 52% | growth inhibition ([7]; at 100.0 µM): 98% (active) | growth inhibition [8, 17]: 5% | growth inhibition [8, 18]: 31% | growth inhibition ([8]; at 50.0 µM): 0.9% | growth inhibition ([9]; at 1.2 µM): -1% | growth inhibition ([9]; at 3.7 µM): -1% | growth inhibition ([9]; at 11.0 µM): -2% | growth inhibition ([9]; at 33.0 µM): 21% | growth inhibition ([9]; at 100.0 µM): 73% (active) | growth inhibition [10, 17]: 45% | growth inhibition [10, 18]: 24% | growth inhibition ([10]; at 50.0 µM): 84.7% (active) | growth inhibition ([11]; at 1.2 µM): -2% | growth inhibition ([11]; at 3.7 µM): -3% | growth inhibition [11, 17]: -3% | growth inhibition ([11]; at 11.0 µM): -4% | growth inhibition ([11]; at 33.0 µM): 20% | growth inhibition [11, 18]: 91% (active) | growth inhibition ([11]; at 50.0 µM): 67.3% | growth inhibition ([11]; at 100.0 µM): 92% (active) | growth inhibition ([12]; at 1.2 µM): -1% | growth inhibition ([12]; at 3.7 µM): 1% | growth inhibition ([12]; at 11.0 µM): 2% | growth inhibition ([12]; at 33.0 µM): 68% | growth inhibition ([12]; at 100.0 µM): 99% (active) | growth inhibition ([13]; at 1.2 µM): -1% | growth inhibition ([13]; at 3.7 µM): 0% | growth inhibition ([13]; at 11.0 µM): -1% | growth inhibition ([13]; at 33.0 µM): 56% | growth inhibition ([13]; at 100.0 µM): 98% (active) | growth inhibition ([14]; at 1.2 µM): 1% | growth inhibition ([14]; at 3.7 µM): -2% | growth inhibition ([14]; at 11.0 µM): -7% | growth inhibition ([14]; at 33.0 µM): 67% | growth inhibition ([14]; at 100.0 µM): 97% (active) | growth inhibition [15, 17]: 1% | growth inhibition [15, 18]: 21% | growth inhibition ([15]; at 50.0 µM): 94.8% (active) | growth inhibition ([16]; at 1.2 µM): -5% | growth inhibition ([16]; at 3.7 µM): -8% | growth inhibition ([16]; at 11.0 µM): -10% | growth inhibition ([16]; at 33.0 µM): 40% | growth inhibition ([16]; at 100.0 µM): 94% (active)

COc1ccc2ccc3ccccc3c2c1C=O
growth inhibition ([1]; at 1.2 µM): -5% | growth inhibition ([1]; at 3.7 µM): -5% | growth inhibition ([1]; at 11.0 µM): -3% | growth inhibition ([1]; at 33.0 µM): 0% | growth inhibition ([1]; at 100.0 µM): 63% | growth inhibition ([2]; at 1.2 µM): -3% | growth inhibition ([2]; at 3.7 µM): -5% | growth inhibition ([2]; at 11.0 µM): -5% | growth inhibition ([2]; at 33.0 µM): -4% | growth inhibition ([2]; at 100.0 µM): 93% (active) | growth inhibition ([3]; at 1.2 µM): 0% | growth inhibition ([3]; at 3.7 µM): 2% | growth inhibition ([3]; at 11.0 µM): 3% | growth inhibition ([3]; at 33.0 µM): 8% | growth inhibition ([3]; at 100.0 µM): 25% | growth inhibition ([4]; at 1.2 µM): -7% | growth inhibition ([4]; at 3.7 µM): -6% | growth inhibition ([4]; at 11.0 µM): -7% | growth inhibition ([4]; at 33.0 µM): -5% | growth inhibition ([4]; at 100.0 µM): 74% (active) | growth inhibition ([5]; at 1.2 µM): 0% | growth inhibition ([5]; at 3.7 µM): 23% | growth inhibition [5, 17]: 9% | growth inhibition ([5]; at 11.0 µM): 28% | growth inhibition ([5]; at 33.0 µM): 6% | growth inhibition [5, 18]: 64% | growth inhibition ([5]; at 50.0 µM): 49% | growth inhibition ([5]; at 100.0 µM): 79% (active) | growth inhibition ([6]; at 1.2 µM): -6% | growth inhibition ([6]; at 3.7 µM): -6% | growth inhibition [6, 17]: 9% | growth inhibition ([6]; at 11.0 µM): -6% | growth inhibition ([6]; at 33.0 µM): 0% | growth inhibition [6, 18]: 50% | growth inhibition ([6]; at 50.0 µM): 13.2% | growth inhibition ([6]; at 100.0 µM): 96% (active) | growth inhibition ([7]; at 1.2 µM): 3% | growth inhibition ([7]; at 3.7 µM): 5% | growth inhibition ([7]; at 11.0 µM): 5% | growth inhibition ([7]; at 33.0 µM): 14% | growth inhibition ([7]; at 100.0 µM): 83% (active) | growth inhibition [8, 17]: 7% | growth inhibition [8, 18]: 68% | growth inhibition ([8]; at 50.0 µM): 55.8% | growth inhibition ([9]; at 1.2 µM): -6% | growth inhibition ([9]; at 3.7 µM): -6% | growth inhibition ([9]; at 11.0 µM): -2% | growth inhibition ([9]; at 33.0 µM): -2% | growth inhibition ([9]; at 100.0 µM): 81% (active) | growth inhibition [10, 17]: 15% | growth inhibition [10, 18]: 16% | growth inhibition ([10]; at 50.0 µM): 17.6% | growth inhibition ([11]; at 1.2 µM): -2% | growth inhibition ([11]; at 3.7 µM): 0% | growth inhibition [11, 17]: 5% | growth inhibition ([11]; at 11.0 µM): -5% | growth inhibition ([11]; at 33.0 µM): -2% | growth inhibition [11, 18]: 11% | growth inhibition ([11]; at 50.0 µM): -11.7% | growth inhibition ([11]; at 100.0 µM): 76% (active) | growth inhibition ([12]; at 1.2 µM): -3% | growth inhibition ([12]; at 3.7 µM): 4% | growth inhibition ([12]; at 11.0 µM): -4% | growth inhibition ([12]; at 33.0 µM): -4% | growth inhibition ([12]; at 100.0 µM): 77% (active) | growth inhibition ([13]; at 1.2 µM): -6% | growth inhibition ([13]; at 3.7 µM): -5% | growth inhibition ([13]; at 11.0 µM): -5% | growth inhibition ([13]; at 33.0 µM): -6% | growth inhibition ([13]; at 100.0 µM): 29% | growth inhibition ([14]; at 1.2 µM): -4% | growth inhibition ([14]; at 3.7 µM): -1% | growth inhibition ([14]; at 11.0 µM): 4% | growth inhibition ([14]; at 33.0 µM): 10% | growth inhibition ([14]; at 100.0 µM): 50% | growth inhibition [15, 17]: 14% | growth inhibition [15, 18]: 89% (active) | growth inhibition ([15]; at 50.0 µM): 57.1% | growth inhibition ([16]; at 1.2 µM): -2% | growth inhibition ([16]; at 3.7 µM): 2% | growth inhibition ([16]; at 11.0 µM): 3% | growth inhibition ([16]; at 33.0 µM): 9% | growth inhibition ([16]; at 100.0 µM): 83% (active)
